Results from PubChem BioAssay.
“And” between values parts separate entries of the source, which are not always exact repeats. Equal entries are not always repeated. Results filed as inconclusive are left out. Some structures have more than one record in an assay (separate samples or runs), and their calls can disagree. The source made the active and inactive calls.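 Rule for the calls, unless noted: active = percent response above a set limit, the screen-wide mean plus 3 SD (cut at about 130% in these data); inactive = the rest.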

Tests used:
[1] = yeast TOR pathway RPL19A-GFP modulators, primary screen, cell-based, S. cerevisiae, multiplex flow cytometry (AID 1862; in the data active = percent of DMSO control GFP below about 86%;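 note: lower values mimic rapamycin by blocking the RPL19A rise seen in DMSO cells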); details: S. cerevisiae RPL19A-GFP strain, flow cytometry fluorescence, 3 h; at 10 µM; stronger effect = lower value
[2] = modulators of MEP2-GFP levels in yeast, primary screen, S. cerevisiae, multiplex flow cytometry (AID 1867;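 active = GFP response, as percent of the DMSO control, above the screen-wide mean plus 3 SD, about 139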;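 note: median GFP channel fluorescence of barcode-gated MEP2-GFP cells measured by flow cytometry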); details: S. cerevisiae MEP2-GFP strain, 3 h, at 10 µM, stronger effect = higher value, 100% means same as DMSO wells
[3] = modulators of CIT2-GFP expression in yeast, primary screen, S. cerevisiae, GFP fusion, multiplex flow cytometry (AID 1870); details: 3 h, at 10 µM, stronger effect = higher value;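 note: barcoded CIT2-GFP strain pooled with four other GFP strains with rapamycin as positive control; median GFP fluorescence per well over plate mean of DMSO wells so 100% = DMSO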
[4] = modulators of LAP4-GFP expression in yeast, primary screen, S. cerevisiae, multiplex flow cytometry (AID 1873;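 active = GFP signal, as percent of the solvent control, above the screen mean plus 3 SD, about 149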); details: 3 h, at 10 µM, stronger effect = higher value
[5] = modulators of AGP1-GFP expression in yeast TOR pathway, primary screen, cell-based, multiplex flow cytometry, S. cerevisiae (AID 1887;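 active = GFP signal above the screen-wide mean plus 3 SD, that is over about 124.5% of the solvent control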;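 note: AGP1-GFP fusion strain of S. cerevisiae within a five-strain barcoded multiplex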); details: 3 h, at 10 µM, stronger effect = higher value
[6] = inhibitors of CD8+ T cell-vesicle binding, pilot screen, LFA-1/ICAM-1 modulator project, MLPCN validation set, flow cytometry (AID 2523;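 active = response below a set limit, under 55% cells CD8-positive and vesicle-bound, and CD8 cells' 90th-percentile brightness under 279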;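 for vesicle binding response: mean PE anti-B7-1 fluorescence of CD8+ cells relative to row control; 100% = QL9-loaded vesicles with DMSO vehicle in the same plate row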); details: 2C mouse CD8+ T cells, at 7 µM, stronger effect = lower value; double positive events: measured here: CD8+/vesicle+ event percentage
[7] = biological target: Integrin beta-1 (Homo sapiens) + Integrin alpha-4 (Homo sapiens) (UniProt P13612+P05556); assay: inhibition of HUTS-21 binding to VLA-4, pilot screen, VLA-4 allosteric modulator project, U937 cells, HUTS-21 mAb, flow cytometry, validation set (AID 2674;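 active = inhibition above 50%, about 3 SD of the validation set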;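 note: antibody binding induced by the VLA-4 ligand LDV present at three times its Kd; 0% = LDV ligand with antibody and no compound and 100% = antibody without LDV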); details: HUTS-21 LIBS mAb binding, at 6.7 µM, stronger effect = higher value, binding induced by LDV ligand
Chain of Integrin beta-1 (Homo sapiens) + Integrin alpha-4 (Homo sapiens) (P05556 whole entry, looked up): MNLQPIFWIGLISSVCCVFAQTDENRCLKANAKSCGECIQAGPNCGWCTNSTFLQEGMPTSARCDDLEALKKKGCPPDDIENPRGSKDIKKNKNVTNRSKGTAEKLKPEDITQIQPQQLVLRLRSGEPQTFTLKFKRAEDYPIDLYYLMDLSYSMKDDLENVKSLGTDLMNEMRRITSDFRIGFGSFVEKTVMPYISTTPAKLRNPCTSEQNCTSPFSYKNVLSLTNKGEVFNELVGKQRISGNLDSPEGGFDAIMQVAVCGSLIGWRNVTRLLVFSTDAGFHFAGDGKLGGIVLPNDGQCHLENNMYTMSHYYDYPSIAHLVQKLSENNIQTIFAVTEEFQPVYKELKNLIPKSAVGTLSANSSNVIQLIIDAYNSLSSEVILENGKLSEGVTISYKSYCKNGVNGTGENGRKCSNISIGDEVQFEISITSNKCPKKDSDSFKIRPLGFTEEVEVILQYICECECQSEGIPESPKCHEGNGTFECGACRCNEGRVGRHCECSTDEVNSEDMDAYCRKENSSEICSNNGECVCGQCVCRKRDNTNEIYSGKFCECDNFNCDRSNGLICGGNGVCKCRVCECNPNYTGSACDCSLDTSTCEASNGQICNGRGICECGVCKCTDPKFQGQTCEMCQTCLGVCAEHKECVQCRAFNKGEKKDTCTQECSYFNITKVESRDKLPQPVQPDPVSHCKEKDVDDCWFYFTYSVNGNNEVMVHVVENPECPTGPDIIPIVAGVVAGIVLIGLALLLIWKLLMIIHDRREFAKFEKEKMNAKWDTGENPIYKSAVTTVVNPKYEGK
Chain of Integrin beta-1 (Homo sapiens) + Integrin alpha-4 (Homo sapiens) (P13612 whole entry, looked up): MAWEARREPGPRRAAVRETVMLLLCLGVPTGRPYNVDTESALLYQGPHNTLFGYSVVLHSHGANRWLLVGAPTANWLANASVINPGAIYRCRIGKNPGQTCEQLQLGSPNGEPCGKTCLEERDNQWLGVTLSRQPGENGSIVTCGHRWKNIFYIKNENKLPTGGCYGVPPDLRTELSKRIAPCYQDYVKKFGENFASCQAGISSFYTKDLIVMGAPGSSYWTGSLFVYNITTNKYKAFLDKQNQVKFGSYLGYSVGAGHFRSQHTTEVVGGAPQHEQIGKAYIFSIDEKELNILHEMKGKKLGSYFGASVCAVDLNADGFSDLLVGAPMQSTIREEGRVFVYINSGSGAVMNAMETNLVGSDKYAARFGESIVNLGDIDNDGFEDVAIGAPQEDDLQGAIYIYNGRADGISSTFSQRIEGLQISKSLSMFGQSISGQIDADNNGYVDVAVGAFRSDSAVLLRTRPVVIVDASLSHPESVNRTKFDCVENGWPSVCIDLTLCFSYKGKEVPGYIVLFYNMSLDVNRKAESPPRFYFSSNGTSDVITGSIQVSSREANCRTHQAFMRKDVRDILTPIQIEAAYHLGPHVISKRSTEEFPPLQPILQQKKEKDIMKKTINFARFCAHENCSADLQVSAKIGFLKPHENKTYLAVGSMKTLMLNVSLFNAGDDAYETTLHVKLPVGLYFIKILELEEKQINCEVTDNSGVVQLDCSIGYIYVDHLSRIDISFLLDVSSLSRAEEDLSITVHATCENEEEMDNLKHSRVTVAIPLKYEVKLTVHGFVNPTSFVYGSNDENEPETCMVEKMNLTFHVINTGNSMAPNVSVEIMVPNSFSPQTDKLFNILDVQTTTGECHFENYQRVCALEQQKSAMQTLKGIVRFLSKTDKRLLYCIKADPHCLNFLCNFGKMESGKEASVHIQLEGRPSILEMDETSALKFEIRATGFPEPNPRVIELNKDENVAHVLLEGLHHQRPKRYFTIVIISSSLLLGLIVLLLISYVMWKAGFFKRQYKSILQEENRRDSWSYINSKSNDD

[8] = superoxide lowering in aged yeast cells, pilot screen, validation compound set (AID 2706;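 active = superoxide response below 65% of plate, a cut near 3 SD across the whole screen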;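 note: yeast exposed to compound for one week at 30 degrees C before staining; 100% = mean of all compound wells on the same plate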); details: S. cerevisiae aging, superoxide DHE fluorescence; at 10 µM; stronger effect = lower value
[9] = biological target: Beta-adrenergic receptor kinase 1 (Homo sapiens) (UniProt P25098); assay: GRK2 binders displacing RNA aptamer, biochemical, validation, human GRK2, bead flow cytometry (AID 488806;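 active = aptamer binding inhibition above 30%, about 3 SD of noise from non-fluorescent compounds; inactive = inhibition at or below 30%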); details: bead-bound GRK2, FAM-aptamer displacement, at 10 µM, stronger effect = higher value
Chain of Beta-adrenergic receptor kinase 1 (Homo sapiens) (P25098 whole entry, looked up): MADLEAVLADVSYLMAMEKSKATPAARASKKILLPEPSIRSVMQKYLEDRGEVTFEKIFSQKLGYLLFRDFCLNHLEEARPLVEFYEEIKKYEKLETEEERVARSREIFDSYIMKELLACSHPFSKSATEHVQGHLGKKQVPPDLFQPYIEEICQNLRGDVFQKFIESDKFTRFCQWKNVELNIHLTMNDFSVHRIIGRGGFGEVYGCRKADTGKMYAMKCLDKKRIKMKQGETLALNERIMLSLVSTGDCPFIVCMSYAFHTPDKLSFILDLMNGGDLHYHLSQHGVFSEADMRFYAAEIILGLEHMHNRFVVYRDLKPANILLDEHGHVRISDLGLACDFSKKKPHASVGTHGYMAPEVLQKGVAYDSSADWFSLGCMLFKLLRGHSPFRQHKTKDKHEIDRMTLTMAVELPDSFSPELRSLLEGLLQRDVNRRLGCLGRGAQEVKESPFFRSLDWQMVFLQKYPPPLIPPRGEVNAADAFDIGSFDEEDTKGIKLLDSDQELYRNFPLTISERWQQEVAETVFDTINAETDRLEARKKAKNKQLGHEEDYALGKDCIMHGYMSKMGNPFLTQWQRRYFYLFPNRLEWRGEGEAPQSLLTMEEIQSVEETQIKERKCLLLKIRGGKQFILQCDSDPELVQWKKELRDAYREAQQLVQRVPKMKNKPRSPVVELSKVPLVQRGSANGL

[10] = biological target: Beta-2 adrenergic receptor (Homo sapiens) (UniProt P07550); assay: beta2AR agonists driving receptor internalization, pilot screen, cell-based, FAP fluorogen, flow cytometry, validation set (AID 504459;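 active = percent response above 42, roughly 3 SD of non-fluorescent test compounds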;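 note: agonist-driven loss of surface beta2AR via internalization measured by FAP dye flow cytometry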); details: Am2.2-beta2AR cells, FAP surface receptor flow cytometry; at 10 µM; stronger effect = higher value
Chain of Beta-2 adrenergic receptor (Homo sapiens) (P07550 whole entry, looked up): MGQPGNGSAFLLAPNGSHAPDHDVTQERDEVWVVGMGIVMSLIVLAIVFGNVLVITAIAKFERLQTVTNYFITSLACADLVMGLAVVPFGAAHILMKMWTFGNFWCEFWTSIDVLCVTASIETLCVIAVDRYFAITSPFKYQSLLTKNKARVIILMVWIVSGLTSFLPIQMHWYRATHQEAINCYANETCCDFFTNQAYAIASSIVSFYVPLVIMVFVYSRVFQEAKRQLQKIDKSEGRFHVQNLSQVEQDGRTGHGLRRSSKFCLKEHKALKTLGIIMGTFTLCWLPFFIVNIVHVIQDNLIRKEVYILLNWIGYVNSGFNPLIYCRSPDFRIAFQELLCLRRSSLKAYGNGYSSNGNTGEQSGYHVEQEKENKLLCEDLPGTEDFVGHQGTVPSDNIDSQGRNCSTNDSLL

[11] = biological target: AP-2 complex subunit beta (Homo sapiens) (UniProt P63010); assay: inhibitors of arrestin peptide binding to AP2, pilot screen, biochemical, validation set, GST-AP2 beads, flow cytometry (AID 504541;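 active = inhibition above 54%, about 3 SD of non-fluorescent compounds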;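 note: AP2 carries R879A mutation and is captured from E. coli lysate; bead-bound FITC arrestin peptide fluorescence measuring arrestin peptide binding to AP2; 0% = DMSO wells and 100% = excess unlabeled arrestin peptide control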); details: FITC arrestin peptide, at 10 µM, stronger effect = higher value, AP2 beta2 appendage fragment, R879A mutant
Chain of AP-2 complex subunit beta (Homo sapiens) (P63010 whole entry, looked up, the tested form may be a part, one chain of several): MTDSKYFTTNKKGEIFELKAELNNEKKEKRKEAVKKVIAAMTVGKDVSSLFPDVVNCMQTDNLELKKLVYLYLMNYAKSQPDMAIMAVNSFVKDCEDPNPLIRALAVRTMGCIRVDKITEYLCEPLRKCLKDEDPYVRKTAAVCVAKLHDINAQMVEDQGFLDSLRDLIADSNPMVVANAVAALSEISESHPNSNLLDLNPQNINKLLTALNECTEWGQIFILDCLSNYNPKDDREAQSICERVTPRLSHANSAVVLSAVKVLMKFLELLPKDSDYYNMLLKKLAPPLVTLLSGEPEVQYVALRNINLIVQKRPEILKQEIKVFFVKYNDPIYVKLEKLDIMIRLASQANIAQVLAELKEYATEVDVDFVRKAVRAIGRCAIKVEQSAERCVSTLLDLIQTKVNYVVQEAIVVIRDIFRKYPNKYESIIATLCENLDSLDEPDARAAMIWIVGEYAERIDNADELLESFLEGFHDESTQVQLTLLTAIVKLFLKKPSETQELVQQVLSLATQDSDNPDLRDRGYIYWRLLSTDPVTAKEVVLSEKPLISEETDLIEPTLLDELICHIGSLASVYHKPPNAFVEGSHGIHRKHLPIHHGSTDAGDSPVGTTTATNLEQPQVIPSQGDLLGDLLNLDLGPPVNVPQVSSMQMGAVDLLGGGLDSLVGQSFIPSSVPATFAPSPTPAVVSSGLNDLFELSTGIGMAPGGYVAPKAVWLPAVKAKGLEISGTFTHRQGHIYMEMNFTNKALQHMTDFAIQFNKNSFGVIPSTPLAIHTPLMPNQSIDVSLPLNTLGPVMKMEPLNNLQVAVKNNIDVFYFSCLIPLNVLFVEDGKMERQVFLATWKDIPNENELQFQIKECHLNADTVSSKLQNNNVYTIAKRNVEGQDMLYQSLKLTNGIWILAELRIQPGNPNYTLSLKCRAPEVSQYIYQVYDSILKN

[12] = yeast V-ATPase proton transport modulators, S. cerevisiae, pHLuorin, HTS validation (AID 504600; in the data active = response above about 15%;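 note: plate controls were DMSO for no effect and reference compound for full effect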); details: S. cerevisiae pHLuorin cytosolic pH, at 10 µM, stronger effect = higher value
[13] = system: anti-desmoglein-3 scFv antibody binding to human DSG3; assay: inhibitors of anti-DSG3 scFv binding to DSG3, pilot screen, biochemical, validation compound set, bead-based, flow cytometry (AID 588368;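 active = binding below the plate cutoff, the plate median minus 3 SD, with a reading above zero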;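 note: signal is the median channel fluorescence of bead-bound GFP antibody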); details: Protein G beads, DSG3-Fc, scFv-GFP binding, at 10 µM, stronger effect = lower value
[14] = inhibitors of fungal efflux pumps CDR1, CDR2, MDR1, pilot screen, validation compound set, multiplex, phenotypic (AID 588506;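 active = efflux inhibition above 0.42, the validation set average plus 4 SD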;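 note: Nile Red retained in cells so higher fluorescence means more efflux inhibition; 0 = negative control wells and 1 = enniatin B 25 µM full block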); details: S. cerevisiae pump-expressing triplex, Nile Red efflux flow cytometry; at 10 µM; stronger effect = higher value; the pumps come from Candida albicans
[15] = biological target: ATP-binding cassette sub-family B member 6 (Homo sapiens) (UniProt Q9NP58); assay: ABCB6 transporter inhibitors, pilot screen, K562-ABCB6 cells, flow cytometry, validation set (AID 588550;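 active = inhibition above the screen-wide mean plus 3 SD, about 51%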;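 note: 0% = DMSO wells and 100% = benzethonium chloride 70 µM positive control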); details: K562-ABCB6 porphyrin accumulation, 1 h, at 10 µM, stronger effect = higher value
Chain of ATP-binding cassette sub-family B member 6 (Homo sapiens) (Q9NP58 whole entry, looked up): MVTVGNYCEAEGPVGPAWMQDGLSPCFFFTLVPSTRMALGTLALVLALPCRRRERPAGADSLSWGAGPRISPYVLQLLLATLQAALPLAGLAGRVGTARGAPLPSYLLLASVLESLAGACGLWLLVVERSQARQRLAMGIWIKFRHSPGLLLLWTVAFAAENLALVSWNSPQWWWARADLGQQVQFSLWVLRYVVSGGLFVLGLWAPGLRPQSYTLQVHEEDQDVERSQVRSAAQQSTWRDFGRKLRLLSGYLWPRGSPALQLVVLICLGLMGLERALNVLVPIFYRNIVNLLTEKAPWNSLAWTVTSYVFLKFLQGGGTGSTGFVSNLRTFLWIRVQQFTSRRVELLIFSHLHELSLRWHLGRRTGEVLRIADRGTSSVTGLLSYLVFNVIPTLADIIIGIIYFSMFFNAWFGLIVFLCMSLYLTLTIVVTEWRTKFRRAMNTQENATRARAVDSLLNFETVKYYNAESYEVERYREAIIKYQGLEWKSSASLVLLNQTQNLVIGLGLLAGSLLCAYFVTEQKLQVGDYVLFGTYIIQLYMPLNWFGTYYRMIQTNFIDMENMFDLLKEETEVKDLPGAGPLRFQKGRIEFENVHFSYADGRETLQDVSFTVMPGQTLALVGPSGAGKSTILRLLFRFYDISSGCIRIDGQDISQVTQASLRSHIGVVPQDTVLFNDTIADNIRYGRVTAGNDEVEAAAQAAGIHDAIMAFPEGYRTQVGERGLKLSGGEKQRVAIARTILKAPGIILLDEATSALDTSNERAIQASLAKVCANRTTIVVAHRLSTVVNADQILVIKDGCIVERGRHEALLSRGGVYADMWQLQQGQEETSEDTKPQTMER

[16] = promoters of myeloid differentiation in arrested cells, primary screen, cell-based, GFP/MAC1 double positive, flow cytometry, validation set (AID 588685;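 active = differentiation response of at least 50%, scaled between solvent and reference control, from cells with both markers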;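 note: compound exposure lasts four days before antibody staining and flow analysis; 0% = DMSO wells and 100% = 5 µM fulvestrant positive control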); details: ER-HoxA9 marrow cells, stronger effect = higher value, normalized: vehicle 0, fulvestrant 100

CCCN1CCC(NC(=O)Nc2ccc(Br)cc2)CC1
inactive: percent of DMSO control GFP [1] 104% | GFP response vs DMSO [2] 110% | percent response of DMSO control [3] 102% | GFP response vs DMSO [4] 92.7% | GFP response, % of DMSO [5] 102% | vesicle binding response [6] 96.6% | inhibition [7] -0.45% | superoxide response (% of plate) [8] 94.7% | aptamer binding inhibition [9] -5% | response [10] 1.9% | inhibition [11] -13.3% | response [12] 1.92% | binding (% of control) [13] 96.8% | efflux inhibition (fraction of control) [14] -0.23 | inhibition [15] 16% | differentiation response [16] 13.9%
63.2%: double positive events [6]

Cc1cccc(OCC(=O)Nc2ccc(C(=O)NCC(C)C)cc2)c1
62.1%: double positive events [6]
inactive: percent of DMSO control GFP [1] 102% | GFP response vs DMSO [2] 102% | percent response of DMSO control [3] 98.3% | GFP response vs DMSO [4] 110% | GFP response, % of DMSO [5] 115% | vesicle binding response [6] 156% | inhibition [7] 16.8% | superoxide response (% of plate) [8] 97.4% | aptamer binding inhibition [9] 3% | response [10] -25% | inhibition [11] -3.7% | response [12] 0.58% | binding (% of control) [13] 99.3% | efflux inhibition (fraction of control) [14] -0.09 | inhibition [15] 3% | differentiation response [16] 32.5%

COc1cc(Cc2cnc(N)nc2N)cc(OC)c1OC
0.61 (active) and 0.18 (inactive): efflux inhibition (fraction of control) [14]
62.8% and 60.9%: double positive events [6]
inactive: percent of DMSO control GFP [1] 100% and 102% | GFP response vs DMSO [2] 95.1% and 101% | percent response of DMSO control [3] 91.9% and 102% | GFP response vs DMSO [4] 84.8% and 103% | GFP response, % of DMSO [5] 96.4% and 102% | vesicle binding response [6] 247% and 222% | inhibition [7] -113% and 1.62% | superoxide response (% of plate) [8] 106% | aptamer binding inhibition [9] 2% and -4% | response [10] -5.11% | inhibition [11] -0.17% and -5.67% | response [12] 1.16% and -26% | binding (% of control) [13] 95.8% and 103% | inhibition [15] -11% and 7% | differentiation response [16] 0.24% and -3.43%

CC(C)(C)C(=O)Nc1cccc(OC(F)(F)C(F)Cl)c1 (stereo not drawn)
inactive: percent of DMSO control GFP [1] 105% | GFP response vs DMSO [2] 106% | percent response of DMSO control [3] 105% | GFP response vs DMSO [4] 107% | GFP response, % of DMSO [5] 113% | vesicle binding response [6] 212% | inhibition [7] 25.3% | superoxide response (% of plate) [8] 105% | aptamer binding inhibition [9] 4% | response [10] -32.2% | inhibition [11] 8.53% | binding (% of control) [13] 99.5% | efflux inhibition (fraction of control) [14] -0.04 | inhibition [15] 5% | differentiation response [16] 11.8%
66.2%: double positive events [6]
active: response [12] 18.4%

CN(C)CCCN1c2ccccc2Sc2ccc(C(F)(F)F)cc21
active: inhibition [7] 53.4%
60.5%: double positive events [6]
inactive: percent of DMSO control GFP [1] 99% | GFP response vs DMSO [2] 106% | percent response of DMSO control [3] 99% | GFP response vs DMSO [4] 115% | GFP response, % of DMSO [5] 113% | vesicle binding response [6] 196% | superoxide response (% of plate) [8] 88.6% | aptamer binding inhibition [9] -7% | response [10] 26.6% | inhibition [11] 29.2% | response [12] -0.19% | binding (% of control) [13] 101% | efflux inhibition (fraction of control) [14] 0.25 | inhibition [15] 6% | differentiation response [16] -18.8%

COC(=O)c1cc(Br)c(=O)n(CCc2ccc(O)cc2)c1
inactive: percent of DMSO control GFP [1] 95.2% | GFP response vs DMSO [2] 109% | percent response of DMSO control [3] 93.9% | GFP response vs DMSO [4] 123% | GFP response, % of DMSO [5] 99.7% | vesicle binding response [6] 234% | inhibition [7] 6.4% | superoxide response (% of plate) [8] 103% | aptamer binding inhibition [9] 5% | response [10] -13.9% | inhibition [11] 4.99% | response [12] -0.03% | binding (% of control) [13] 96.8% | efflux inhibition (fraction of control) [14] -0.17 | inhibition [15] 8% | differentiation response [16] -10.4%
57.8%: double positive events [6]

COc1ccccc1C(O)c1nccn1C (stereo not drawn)
active: response [12] 24.9%
76.2%: double positive events [6]
inactive: percent of DMSO control GFP [1] 92% | GFP response vs DMSO [2] 127% | percent response of DMSO control [3] 106% | GFP response vs DMSO [4] 79.8% | GFP response, % of DMSO [5] 93.1% | vesicle binding response [6] 282% | inhibition [7] 17.1% | superoxide response (% of plate) [8] 81.3% | aptamer binding inhibition [9] 4% | response [10] -3.43% | inhibition [11] 0.35% | binding (% of control) [13] 104% | efflux inhibition (fraction of control) [14] -0.35 | inhibition [15] 11% | differentiation response [16] -7.37%

CC(=O)[C@@H]1[C@@H](C(=O)c2ccc(C)cc2)[C@]2(C(=O)Nc3ccccc32)[C@H]2C=Cc3cc(F)ccc3N12
inactive: percent of DMSO control GFP [1] 97.4% | GFP response vs DMSO [2] 102% | percent response of DMSO control [3] 90.1% | GFP response vs DMSO [4] 117% | GFP response, % of DMSO [5] 100% | vesicle binding response [6] 161% | inhibition [7] -119% | superoxide response (% of plate) [8] 112% | aptamer binding inhibition [9] 4% | response [10] 40.7% | inhibition [11] 4.08% | response [12] -5.02% | binding (% of control) [13] 98.9% | efflux inhibition (fraction of control) [14] -0.03 | inhibition [15] 2% | differentiation response [16] 8.8%
61.3%: double positive events [6]

Cc1cn([C@H]2C[C@H](N=[N+]=[N-])[C@@H](CO)O2)c(=O)[nH]c1=O
61.7%: double positive events [6]
inactive: percent of DMSO control GFP [1] 94.2% | GFP response vs DMSO [2] 138% | percent response of DMSO control [3] 110% | GFP response vs DMSO [4] 82.5% | GFP response, % of DMSO [5] 95.9% | vesicle binding response [6] 179% | inhibition [7] 16.2% | superoxide response (% of plate) [8] 88.8% | aptamer binding inhibition [9] 6% | response [10] 2.53% | inhibition [11] -5.32% | response [12] 9.2% | binding (% of control) [13] 103% | efflux inhibition (fraction of control) [14] 0.05 | inhibition [15] 13% | differentiation response [16] 14.7%
